This is part of a sample that, as a whole, favours compounds with a hit. Of some 83,000 tested, about 20% had one in any assay.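 In brief: 96-well plates, 48 h treatment, single concentration, percent growth endpoint.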 Calls of active or inactive are those of the source. Rule for the calls: active = growth percent below 10; inactive = the rest.
Assays:
Test in all cases: NCI-60 one-dose screen, 48 h (100 = growth as untreated, 0 = no growth, -100 = all killed)
Details in all cases: 10 µM unless noted
[1] = test system: HCT-15 colon
[2] = test system: HT29 colon
[3] = test system: SNB-75 CNS
[4] = test system: SNB-19 CNS
[5] = test system: U251 CNS
[6] = test system: PC-3 prostate
[7] = test system: SK-MEL-5 melanoma
[8] = test system: LOX IMVI melanoma
[9] = test system: SK-MEL-28 melanoma
[10] = test system: SK-MEL-2 melanoma
[11] = test system: EKVX NSCLC
[12] = test system: SN12C renal
[13] = test system: UO-31 renal
[14] = test system: TK-10 renal
[15] = test system: ACHN renal
[16] = test system: CCRF-CEM leukemia
[17] = test system: MOLT-4 leukemia
[18] = test system: CAKI-1 renal
[19] = test system: A498 renal

Measured: growth

Cc1cc(N2CCCC2)nc(N(CCNc2ccnc3cc(Cl)ccc23)Cc2ccco2)n1
inactive: [1] 18.3% | [3] 68.8% | [4] 29.4% | [5] 46.5% | [9] 31% | [10] 77.1% | [11] 36.1% | [12] 28.8% | [13] 10.8% | [14] 63.8% | [15] 39.6% | [16] 11%
active: [2] 5.58% | [6] 0.723% | [7] -93% | [8] 4.43% | [17] -9.45%

COc1ccccc1CNc1nc(N)nc2[nH]c3ccc(O)cc3c12
inactive: [1] 41% | [2] 18.9% | [3] 35.8% | [4] 59% | [5] 37.4% | [6] 65.5% | [7] 38.3% | [8] 43.2% | [10] 15.8% | [11] 90.4% | [12] 55.3% | [13] 59.6% | [14] 68.6% | [15] 68.5% | [18] 80.5% | [19] 28% | [16] 44% | [17] 22.4%

COc1cccc(-c2nn(-c3ccccc3)cc2-c2ccnc(NCCCNS(=O)(=O)c3ccc(Cl)cc3)c2)c1
inactive: [1] 34.4% | [2] 11.3% | [3] 71.2% | [4] 52.1% | [5] 35.5% | [6] 25.1% | [7] 30.8% | [8] 52.3% | [10] 47.1% | [11] 64% | [12] 49.3% | [13] 22% | [14] 52.3% | [15] 38.6% | [18] 49.1% | [19] 42.3% | [16] 21.4% | [17] 14.8%

Nc1c(C(=O)Nc2c(Cl)cccc2Cl)sc2nc3c(cc12)C(=O)CCC3
inactive: [1] 35.5% | [2] 13.3% | [3] 14.1% | [4] 39.6% | [5] 26.4% | [6] 39.9% | [7] 10.4% | [8] 44.4% | [10] 27.3% | [11] 76% | [12] 47.6% | [13] 48.3% | [14] 59.5% | [15] 50.9% | [18] 41.5% | [16] 54.8% | [17] 65.3%
active: [19] 2.03%

COc1ccc(C2=NN(c3nc(-c4ccc(OC)cc4)c(C#N)c(=O)n3C)C(=O)CC2)cc1
inactive: [1] 106% | [2] 109% | [3] 86.5% | [4] 96.7% | [5] 100% | [6] 82.4% | [7] 96.3% | [8] 101% | [10] 98.4% | [11] 107% | [12] 88.8% | [13] 85.9% | [14] 107% | [15] 101% | [18] 96% | [19] 116% | [16] 91% | [17] 96.6%

Cn1cc(-c2csc(-c3cn(CCCN4CCCCC4)c4ccc(Br)cc34)n2)c2cccnc21
inactive: [3] 63.6% | [10] 37% | [11] 49.6% | [14] 26.7% | [19] 79.1%
active: [1] -78.2% | [2] -72.8% | [4] -45.3% | [5] -80.6% | [6] -8.66% | [7] -33.7% | [8] -71.4% | [9] -86.6% | [12] -31.3% | [13] -93.9% | [15] -61.1% | [16] -23.8% | [17] -46.3%

COc1ccc(C2NC(=O)Nc3ccccc32)c(OC)c1 (stereo not drawn)
inactive: [1] 100% | [2] 108% | [3] 68.7% | [4] 99.1% | [5] 99.7% | [6] 82.2% | [7] 96% | [8] 103% | [10] 102% | [11] 97% | [12] 95.3% | [13] 78.3% | [14] 95.5% | [15] 99.4% | [18] 93% | [19] 105% | [16] 101% | [17] 95.5%

C=C1C(=O)O[C@H]2[C@H]1CC/C(COC(=O)NCCc1c[nH]c3ccccc13)=C\CC[C@@]1(C)O[C@@H]21
active: [1] -9.58% | [2] -39.8% | [8] -63.2% | [9] -17.6% | [12] -0.18% | [13] -100% | [14] -20.7% | [15] -93.7% | [16] 3.28% | [17] -3.9%
inactive: [3] 61.3% | [4] 56.9% | [5] 59.9% | [6] 35.1% | [7] 12.8% | [10] 61.5% | [11] 69.2% | [19] 80.8%
